Test results: PubChem BioAssay
Activity calls are given as the source filed them.

How the values were obtained:
[1] = system: PRMT1 (protein arginine N-methyltransferase 1); assay: PRMT1 binders on small-molecule microarrays, primary screen, biochemical, small-molecule microarray, 635 nm fluorescence (AID 1088); conditions: small-molecule microarray binding, higher = more signal;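 further: binding of Prmt1 protein to compounds spotted on small-molecule microarray slides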
[2] = yeast growth modulation, basal conditions, primary screen, YJM789 clinical isolate, OD600, 24 h (AID 1089);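 further: growth of clinical yeast isolate S. cerevisiae YJM 789 seeded 1000 cells per well; test concentration not given here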; conditions: S. cerevisiae YJM789 growth, higher = more signal, called active from +8 up or from −8 down
[3] = fission yeast growth modulation, primary screen, strain 972, OD600, 24 h, no modulator (AID 1090);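 further: basal condition with compound alone and no growth modifier present; test concentration not given here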; conditions: S. pombe 972 growth, higher = more signal, called active from +8 up or from −8 down
[4] = S. cerevisiae growth modulation with rapamycin, primary screen, strain BY4716, OD600, 96 h (AID 1091); conditions: higher = more signal, called active from +8 up or from −8 down; further: test concentration not given here
[5] = target: Torsin-1A-interacting protein 2 (Homo sapiens) (UniProt Q8NFQ8); assay: LULL1 binders on small-molecule microarray, primary screen, cell lysate, human LULL1 lysate, 635/667 nm fluorescence (AID 1092); conditions: hLULL1 lysate binding, 635 nm fluorescence, higher = more signal;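 further: probe is lysate of COS7 cells overexpressing human LULL1; score merges per-feature 667 nm fluorescence with signal-to-noise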
Chain of Torsin-1A-interacting protein 2 (Homo sapiens) (Q8NFQ8 whole entry, looked up): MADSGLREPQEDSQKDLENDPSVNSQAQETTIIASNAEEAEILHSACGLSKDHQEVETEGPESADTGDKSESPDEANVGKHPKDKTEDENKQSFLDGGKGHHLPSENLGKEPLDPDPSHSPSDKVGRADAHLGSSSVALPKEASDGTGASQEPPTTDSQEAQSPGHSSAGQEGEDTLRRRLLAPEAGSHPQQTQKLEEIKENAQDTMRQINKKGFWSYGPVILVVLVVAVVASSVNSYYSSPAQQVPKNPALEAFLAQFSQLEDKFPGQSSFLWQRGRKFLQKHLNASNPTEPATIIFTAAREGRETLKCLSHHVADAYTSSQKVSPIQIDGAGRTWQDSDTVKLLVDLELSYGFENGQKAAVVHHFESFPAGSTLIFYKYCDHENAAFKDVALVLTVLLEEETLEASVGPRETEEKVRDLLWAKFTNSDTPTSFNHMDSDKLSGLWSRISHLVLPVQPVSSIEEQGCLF

[6] = E. coli growth modulation, two-sided OD650, primary screen, E. coli filamentation project, strain DRC41, 24 h (AID 1093); conditions: OD650, 24 h, higher = more signal, called active from +8 up or from −8 down;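 further: MC1000 strain lacking acrAB efflux and sulA so SOS filamentation is blocked; test concentration not given here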
[7] = small-molecule microarray binders of probe aLefty2, primary screen, biochemical, biotinylated probe, 635/667 nm fluorescence (AID 1094); conditions: higher = more signal;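 further: score merges spot fluorescence near 667 nm with spot signal-to-noise ratio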
[8] = system: Noggin (protein binding on small-molecule microarray); assay: Noggin binders on small-molecule microarray, primary screen, biochemical, 635/667 nm fluorescence (AID 1095); conditions: 635 nm fluorescence, higher = more signal;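 further: score merges 667 nm feature fluorescence with signal to noise over triplicate slides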
[9] = target: Neurogenic locus notch homolog protein 3 (Homo sapiens) (UniProt Q9UM47); assay: NOTCH3 binders on small-molecule microarray, primary screen, biochemical, 635/667 nm fluorescence (AID 1096); conditions: NOTCH3 binding, 635 nm fluorescence, higher = more signal
Chain of Neurogenic locus notch homolog protein 3 (Homo sapiens) (Q9UM47 whole entry, looked up): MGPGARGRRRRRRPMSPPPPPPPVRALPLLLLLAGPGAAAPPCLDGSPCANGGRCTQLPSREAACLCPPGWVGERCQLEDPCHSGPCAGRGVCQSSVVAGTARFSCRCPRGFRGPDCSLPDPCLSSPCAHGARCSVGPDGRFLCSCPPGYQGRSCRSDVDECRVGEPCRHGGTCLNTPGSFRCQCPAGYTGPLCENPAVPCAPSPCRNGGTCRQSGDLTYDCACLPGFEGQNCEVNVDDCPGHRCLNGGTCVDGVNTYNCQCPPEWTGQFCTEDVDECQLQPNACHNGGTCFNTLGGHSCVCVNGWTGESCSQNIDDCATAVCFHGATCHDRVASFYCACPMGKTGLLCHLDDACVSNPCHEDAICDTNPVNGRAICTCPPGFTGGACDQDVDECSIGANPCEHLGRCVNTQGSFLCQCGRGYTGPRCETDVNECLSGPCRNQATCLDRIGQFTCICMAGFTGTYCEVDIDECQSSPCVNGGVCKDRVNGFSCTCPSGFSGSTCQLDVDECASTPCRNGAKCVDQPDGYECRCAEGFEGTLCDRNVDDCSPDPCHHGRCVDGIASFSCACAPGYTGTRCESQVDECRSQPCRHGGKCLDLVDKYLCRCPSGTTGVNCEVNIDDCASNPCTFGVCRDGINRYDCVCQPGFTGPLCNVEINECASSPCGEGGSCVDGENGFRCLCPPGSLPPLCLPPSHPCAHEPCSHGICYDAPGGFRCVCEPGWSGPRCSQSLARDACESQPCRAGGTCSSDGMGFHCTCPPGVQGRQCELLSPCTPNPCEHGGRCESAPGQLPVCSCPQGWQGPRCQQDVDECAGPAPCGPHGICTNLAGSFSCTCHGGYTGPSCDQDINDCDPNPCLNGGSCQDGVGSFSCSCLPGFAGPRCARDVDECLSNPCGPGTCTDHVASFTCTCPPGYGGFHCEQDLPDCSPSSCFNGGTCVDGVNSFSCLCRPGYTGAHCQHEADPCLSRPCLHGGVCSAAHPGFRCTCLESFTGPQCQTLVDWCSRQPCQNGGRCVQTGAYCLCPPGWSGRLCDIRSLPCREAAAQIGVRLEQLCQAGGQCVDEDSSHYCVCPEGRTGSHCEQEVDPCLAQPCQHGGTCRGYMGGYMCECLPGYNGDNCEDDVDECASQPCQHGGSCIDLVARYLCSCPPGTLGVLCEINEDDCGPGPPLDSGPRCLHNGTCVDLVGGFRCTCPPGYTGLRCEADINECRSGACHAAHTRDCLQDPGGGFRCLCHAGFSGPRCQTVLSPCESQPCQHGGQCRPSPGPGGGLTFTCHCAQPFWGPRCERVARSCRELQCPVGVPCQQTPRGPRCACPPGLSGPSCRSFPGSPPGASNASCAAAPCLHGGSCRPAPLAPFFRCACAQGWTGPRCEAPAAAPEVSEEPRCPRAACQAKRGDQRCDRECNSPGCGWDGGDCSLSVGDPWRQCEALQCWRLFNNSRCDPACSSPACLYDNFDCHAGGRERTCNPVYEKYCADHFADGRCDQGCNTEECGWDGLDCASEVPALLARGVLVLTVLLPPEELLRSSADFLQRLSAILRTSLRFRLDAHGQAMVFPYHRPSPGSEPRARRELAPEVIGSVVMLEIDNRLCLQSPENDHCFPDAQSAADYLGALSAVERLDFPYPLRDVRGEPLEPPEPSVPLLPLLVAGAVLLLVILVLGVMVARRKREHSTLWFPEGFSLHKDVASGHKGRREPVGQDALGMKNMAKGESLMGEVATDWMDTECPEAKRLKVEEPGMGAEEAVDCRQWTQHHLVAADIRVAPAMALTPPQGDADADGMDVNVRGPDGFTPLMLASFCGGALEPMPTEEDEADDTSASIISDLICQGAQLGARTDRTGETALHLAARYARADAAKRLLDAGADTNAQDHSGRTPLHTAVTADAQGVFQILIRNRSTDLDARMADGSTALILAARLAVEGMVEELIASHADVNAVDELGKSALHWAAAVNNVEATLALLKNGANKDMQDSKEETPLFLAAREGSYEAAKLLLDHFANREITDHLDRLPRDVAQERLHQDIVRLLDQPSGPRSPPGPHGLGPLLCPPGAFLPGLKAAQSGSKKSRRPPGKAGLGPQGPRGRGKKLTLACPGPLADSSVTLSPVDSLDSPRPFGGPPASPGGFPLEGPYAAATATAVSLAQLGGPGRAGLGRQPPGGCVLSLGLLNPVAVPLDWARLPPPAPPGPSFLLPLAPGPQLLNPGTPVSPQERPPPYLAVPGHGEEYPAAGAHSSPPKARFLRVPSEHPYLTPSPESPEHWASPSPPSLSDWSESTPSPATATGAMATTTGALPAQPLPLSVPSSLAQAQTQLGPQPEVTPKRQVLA

[10] = small-molecule microarray binders of probe aEGFR, primary screen, biochemical, biotinylated probe, 635/667 nm fluorescence (AID 1097); conditions: higher = more signal;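 further: probe is a biotinylated anti-EGFR antibody binding compounds printed on slides; score combines fluorescence near 667 nm and signal to noise of each spot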

SMILES | composite z-score [1] | z-score [2] | z-score [3] | z-score [4] | composite z-score [5] | z-score [6] | composite z-score [7] | composite z-score [8] | composite z-score [9] | composite z-score [10]
O=C(O)[C@H](Cc1ccccc1)n1cc(-c2ccccn2)nn1 | 0.427 | 0.445 (inactive) | 1.25 (inactive) | -0.609 (inactive) | 0.524 | -0.631 (inactive) | -0.103 | 0.665 | 0.596 | -0.042
COc1cc2c(cc1OC)CN(C(=O)[C@H]1[C@@H]3C(=O)O[C@@H](c4ccccc4)[C@@H](c4ccccc4)N3[C@@H](c3ccc(OCCO)cc3)[C@]13C(=O)Nc1ccc(C#CC4(O)CCCCCC4)cc13)CC2 | 1.56 | 3.2 (inactive) | 1.28 (inactive) | 4.84 (inactive) | 2.37 | 2.32 (inactive) | 1.02 | 1.47 | 1.09 | 0.678
CC(C)NC(=O)[C@@]1(C)c2ccccc2C(=O)N(C(C)C)[C@H]1c1ccc(CO)cc1 | 1.45 | -0.501 (inactive) | -1.63 (inactive) | -0.471 (inactive) | 3.47 | -0.297 (inactive) | -0.0466 | -0.781 | 0.165 | -0.227
[N-]=[N+]=NCc1ccccc1[C@H]1OC(c2ccc(OCCCO)cc2)=N[C@@]1(CCS(=O)(=O)c1ccccc1)C(N)=O | 1.47 | 0.0249 (inactive) | -0.131 (inactive) | -0.595 (inactive) | 3.36 | -0.199 (inactive) | 0.074 | 0.086 | 0.861 | 0.0929
C=CC[C@H](OC(=O)Nc1ccc(OC)cc1)c1ccc(O)c2ccccc12 | 1.33 | -23.9 (active) | -19.5 (active) | -1.21 (inactive) | 2.08 | 0.364 (inactive) | 0.054 | 0.578 | 1.06 | -0.0509
CC(C)CN1C(=O)[C@@]2(c3ccc([N+](=O)[O-])cc3)CC(=O)N(CC34CC5CC(CC(C5)C3)C4)[C@@H]2c2ccc(CO)cc21 | -0.297 | 0.275 (inactive) | 0.0569 (inactive) | -1.32 (inactive) | 0.295 | -1.55 (inactive) | -0.239 | -1.21 | -0.506 | -0.256
CN(C)C(=O)[C@@]1(Cc2ccccc2N=[N+]=[N-])COC(c2ccc(OCCCO)cc2)=N1 | 1.37 | -1.85 (inactive) | -7.64 (inactive) | 0.337 (inactive) | 3.33 | 1.84 (inactive) | 0.072 | 0.577 | 0.481 | 0.553
CN(C)CCCNC(=O)[C@@H]1c2ccccc2C(=O)N(Cc2ccc(OC(F)(F)F)cc2)[C@H]1c1ccc(CO)cc1 | 1.54 | -1.02 (inactive) | -1.06 (inactive) | -1.41 (inactive) | 2.22 | -0.883 (inactive) | -0.0654 | 0.912 | 0.951 | -0.171
CC(C)C(CO)N1C(=O)[C@]2(C)C3C(=O)OCCC/C=C\[C@H]3OC23C=CCN(c2ccc(Cl)cc2)C(=O)[C@@H]13 (stereo not given in full) | 0.88 | -0.579 (inactive) | -1.14 (inactive) | -0.268 (inactive) | 3.28 | -0.718 (inactive) | -0.0458 | -0.608 | 0.0253 | -0.155
COc1ccc([Si](C)(C)[C@@H]2[C@@H](CCO)O[C@]3(C(=O)N(Cc4cccc(N5C(=O)c6cccc7cccc5c67)c4)c4ccccc43)[C@H]2C)cc1 | 1.22 | 2.2 (inactive) | 2.22 (inactive) | 38.9 (active) | 1.24 | 0.399 (inactive) | -0.0931 | -0.25 | 0.267 | -0.221
COC(=O)[C@@]1(Cc2ccc(F)cc2)[C@H]2c3cc(C(=O)N4CCCC4)n(CCc4c[nH]c5ccc(OC)cc45)c3C[C@H]2CN1C(=O)c1ccccc1 | -0.508 | -0.0567 (inactive) | -0.156 (inactive) | 2.07 (inactive) | 3.37 | -0.803 (inactive) | 0.957 | 1.26 | 1.11 | 0.44
C=C(C(=O)CC[C@H](OC(=O)c1cccnc1)c1cccc(OCCO)c1)C(C)C | 1.03 | 0.865 (inactive) | 0.167 (inactive) | 1.1 (inactive) | 0.391 | 0.483 (inactive) | -0.017 | -0.367 | -0.424 | -0.0238
CCC[C@@H]1C[C@@]1(CCC)[C@@H](NP(=O)(c1ccccc1)c1ccccc1)c1ccc(Cl)cc1 | -0.189 | 1.2 (inactive) | 0.095 (inactive) | 0.956 (inactive) | 0.334 | -1.79 (inactive) | -0.0703 | 0.112 | -0.151 | -0.233
O=C1c2ccccc2[C@](Cc2ccccc2I)(C(=O)NCc2ccccc2)[C@H](c2ccc(CO)cc2)N1C1CCCCC1 | 1.27 | -0.0116 (inactive) | -1.32 (inactive) | -0.0677 (inactive) | 1.78 | -0.403 (inactive) | 0.117 | 1.32 | 0.918 | 0.494
COc1ccc(NC(=O)O[C@H]2[C@H](OC(=O)Nc3ccc4c(c3)OCO4)[C@@H](OC(=O)Nc3ccc4c(c3)OCO4)[C@@H](OC)O[C@@H]2CO)cc1 | 1.56 | 1.5 (inactive) | 1.61 (inactive) | -0.31 (inactive) | 3.66 | 1.93 (inactive) | -0.0396 | 0.89 | 1.08 | -0.0953
O=C(CCCCCCC(=O)Nc1ccccc1)N/N=C/c1ccccc1 | -0.998 | 0.507 (inactive) | 0.0263 (inactive) | 1.06 (inactive) | -0.743 | 0.195 (inactive) | -0.105 | -0.361 | -0.783 | -0.117
O=C(CS)NCCCCCCNC(=O)[C@H]1C[C@H]2C(=O)N[C@@H](Cc3ccccc3)C(=O)N2[C@H]1c1cccc(OCCO)c1 | 1.54 | 0.646 (inactive) | 0.311 (inactive) | 1.15 (inactive) | 2.81 | -0.23 (inactive) | 0.118 | 1.6 | 1.02 | 0.14
Cc1ccc(S[C@]2(C(=O)NCc3ccccc3)CC(=O)N(C(C)C)[C@@H]2c2ccc(CO)cc2I)cc1 | 0.448 | -2.82 (inactive) | -1.38 (inactive) | 0.317 (inactive) | 1.73 | 0.349 (inactive) | 0.299 | -0.466 | -0.44 | -0.229
CC[C@H]1C2=C3C(CC[C@H]4C(OCc5ccc(F)cc5C(F)(F)F)OC[C@](C)([C@@H]34)N(C(=O)OC(C)(C)C)C2)C2COC(=O)OCC21 (stereo not given in full) | 0.254 | 0.416 (inactive) | 1.13 (inactive) | 0.896 (inactive) | 3.34 | -1.81 (inactive) | 0.375 | -0.581 | 1.1 | -0.117
CCOC(=O)[C@@H]1[C@@H]2C(=O)N(CC)C(=O)[C@@H]2C[C@@H]1Sc1ccccc1 | 0.814 | -0.624 (inactive) | 0.792 (inactive) | 2.66 (inactive) | 1.69 | 0.0399 (inactive) | -0.0632 | -0.132 | 0.722 | 0.113
C=C(CCCC)/C(=C/C[C@@H](OC(=O)c1ccncc1)c1cccc(OCCO)c1)c1cnc2ccccc2c1 | 1.57 | -2.12 (inactive) | -1.98 (inactive) | 1.53 (inactive) | 1.52 | 0.657 (inactive) | 0.0113 | 1.55 | 1.06 | 0.0617
CC=CC(O)C1C=CC2C(=O)N(C)C(=O)C2N1Nc1ccc([N+](=O)[O-])cc1[N+](=O)[O-] (stereo not given) | 0.0758 | 0.837 (inactive) | 0.325 (inactive) | 1.67 (inactive) | 3.57 | -1.06 (inactive) | -0.0478 | -0.448 | -0.44 | -0.342
Cc1ccc(S[C@]2(C(=O)NC(C)C)CC(=O)N(Cc3ccccc3C(F)(F)F)[C@@H]2c2ccc(CO)cc2I)cc1 | 1.13 | -2.32 (inactive) | -4.49 (inactive) | 1.18 (inactive) | 0.515 | -1.73 (inactive) | 0.0844 | -0.76 | -0.669 | -0.283
C=CC[C@]12N=C(c3ccc(OCCCO)cc3)O[C@H]1c1ccccc1N(C)C2=O | 1.57 | -0.167 (inactive) | -4.1 (inactive) | 0.532 (inactive) | 2.78 | -0.479 (inactive) | 0.28 | 0.798 | 0.725 | 0.0488
O=C1O[C@H](c2ccccc2)[C@H](c2ccccc2)N2[C@H]1[C@@H](C(=O)O)[C@]1(C(=O)Nc3ccccc31)[C@H]2c1ccc(O)cc1 | 0.548 | 1.34 (inactive) | 0.278 (inactive) | 0.3 (inactive) | 1.87 | -0.423 (inactive) | -0.166 | -0.317 | -0.188 | -0.257
Cc1ccc(C(C)CC(O)C2C=CC3C(=O)N(c4ccccc4)C(=O)C3N2Nc2ccc(C(C)C)cc2)o1 (stereo not given) | 0.843 | 0.379 (inactive) | 0.0145 (inactive) | 0.842 (inactive) | 1.28 | -1.36 (inactive) | 0.295 | -0.641 | 1.04 | 0.14
CN1C(=O)C2C=CC(C(O)C3CCCCC3)N(N3CCCCC3)C2C1=O (stereo not given) | 1.56 | 0.823 (inactive) | 0.788 (inactive) | 0.884 (inactive) | 2.45 | -0.593 (inactive) | 0.25 | 0.684 | 1.07 | 0.0939
